# Compounds with a hit are over-represented: about 3.5% of the library has one in this group of screens.
# 3CLpro inhibitor: SARS-CoV 3CLpro protease inhibitors, primary screen, biochemical, quenched FRET; AID 1706, 2009; hit rate 0.14% among 290,000; recombinant SARS-CoV 3CLpro, quenched FRET peptide cleavage; Replicase polyprotein 1ab (Severe acute respiratory syndrome coronavirus), P0C6X7; inhibition, % at 6 µM; in the data active means inhibition above about 12%
# Bead autofluor: counter-screen for toxin protease inhibitors: compound fluorescence. compound autofluorescence counterscreen, microsphere flow cytometry; active compounds read high. fluorescence intensity (test concentration not listed). hit rate 3.1% among 360,000. AID 624483; in the data active means fluorescence intensity above about 16000; inconclusive means no clear call, values can overlap the other calls
# Anthrax LF prot: Bacillus anthracis LF protease inhibitors, primary screen, biochemical, multiplex microsphere, MLPCN library; hit rate 0.12% among 360,000; Lethal factor (Bacillus anthracis), P15917; multiplex microsphere protease cleavage assay; AID 588501, 2011; inhibition, % at 10 µM; further: plate controls were buffer without enzyme for full effect and enzyme alone for no effect
# BoNT F protease: BoNT/F light chain protease inhibitors, primary screen, biochemical, flow cytometry, MLPCN library; Multiplex microsphere protease cleavage assay; hit rate 0.22% among 360,000; Botulinum neurotoxin type F light chain protease (Clostridium botulinum); inhibition, % at 10 µM; AID 588497, 2011; in the data active means inhibition above about 35%, passing the limit was not always enough; inconclusive means no clear call, values can overlap the other calls; further: plate controls were buffer without enzyme for full effect and enzyme alone for no effect
# BoNT-A LC inh2: BoNT/A light chain protease inhibitors, primary screen, biochemical, flow cytometry, MLPCN library; Botulinum neurotoxin type A light chain protease (Clostridium botulinum A str. ATCC 3502); multiplex microsphere protease substrate cleavage; inhibition, % at 10 µM; hit rate 0.17% among 360,000; further: plate controls were buffer without enzyme for full effect and enzyme alone for no effect
# BoNT-A LC CP1: BoNT/A light chain protease inhibitors, confirmation, biochemical, flow cytometry, cherry pick 1 | shares compounds with BoNT F protease | multiplex microsphere protease assay | inhibition, % at 10 µM | hit rate 3% among 720 | AID 602139, 2011; in the data active means inhibition above about 32%
# BoNTF LC inh 1: BoNT/F light chain protease inhibitors, confirmation, biochemical, flow cytometry, cherry pick 1; shares compounds with BoNT F protease; inhibition, % at 10 µM; multiplex microsphere protease cleavage assay; AID 602140, 2011; 720 tested, under 10 active; call rule not given here
# LF protease CP1: Bacillus anthracis LF protease inhibitors, confirmation, biochemical, multiplex microsphere, cherry pick 1. shares compounds with BoNT F protease. multiplex microsphere protease cleavage assay. inhibition, % at 10 µM. 720 tested, under 10 active. AID 602142, 2011; call rule not given here
# Starred values were filed as active, the others as inactive; i = inactive; ? = inconclusive; / = not tested or not shown. Unless noted, no stated cut-off is given here; in the data, active means inhibition above about 30%; inconclusive means no clear call, values can overlap the other calls; inactive means below that.
SMILES,3CLpro inhibitor,Bead autofluor,Anthrax LF prot,BoNT F protease,BoNT-A LC inh2,BoNT-A LC CP1,BoNTF LC inh 1,LF protease CP1
CC(=O)OCC(=O)c1c[nH]c2ccccc12,-1,5991,-3,-6,0,/,/,/
COc1ccccc1C(=O)NCCn1ccc2ccccc21,0,9297,59*,36*,96*,2,2,-1
O=C(CSc1nc2ccccc2s1)CSc1nc2ccccc2s1,-1,8021,1,-3,1,/,/,/
O=C(CN1C(=O)NC2(CCOc3ccccc32)C1=O)c1cccs1 (centres undefined),/,3856,-3,-14,-1,/,/,/
c1ccc(-c2cnc(-c3cccnc3)o2)cc1,0,2852,-1,-9,0,/,/,/
Cc1nc2c(C)cccc2c2c1CCN2c1ccccc1F,1,3906,35*,?,?,0,-5,0
CCOC(=O)C1CCN(C(=O)c2ccc3nc(-c4ccc(OC)cc4)c(-c4ccc(OC)cc4)nc3c2)CC1,3,5131,11,20,30*,12,-2,3
O=c1c2ccccc2[nH]c(=S)n1-c1cccc(C(F)(F)F)c1,/,3418,-2,-2,0,/,/,/
COc1ccc(N2C(=O)C3CCCN3C2c2ccccc2)cc1Cl (centres undefined),-4,4581,0,53*,0,0,4,1
CCN(CCCNC(=O)c1[nH]c(C)c(C(C)=O)c1C)c1ccccc1,-4,4755,0,-11,-1,/,/,/
O=C(OCc1ccccc1)C1=[N+]([O-])OC(C(=O)OCc2ccccc2)C1c1c[nH]c2ccccc12 (centres undefined),2,3062,-3,0,0,/,/,/
O=C(c1cccnc1)N1CCN(S(=O)(=O)c2ccc(Cl)cc2)CC1,-4,4285,-1,5,0,/,/,/
CC(Sc1nccn1C)C(=O)Nc1ccc(C(N)=O)cc1 (centres undefined),/,?,2,39*,22,0,-5,-1
Cc1ccccc1-c1nc2sc3c(c2c(=O)n1N)CCCC3,3,9671,-14,-2,0,/,/,/
COc1cccc(/C=C/c2ccncc2)c1OC,-8,4691,1,31,1,1,0,4
COc1ccc(C2=NOC(C(=O)NCc3ccccn3)C2)cc1 (centres undefined),0,3906,5,72*,3,-1,-4,-2
CCc1ccc(OCc2nnc(SCC(=O)Nc3cccc(C(=O)N4CCOCC4)c3)o2)cc1,-1,2064,1,46*,5,1,0,0
Cc1cc(C)nc(SCc2ccc(Cl)cc2)n1,-6,3562,32*,-12,2,0,-3,2
Cc1ccc(C)c2nc(N3CCCC3)c(C#N)cc12,0,4615,26,27,36*,16,1,7
O=C1CC(N2CCOCC2)C(=O)N1Cc1ccc(N2CCCC2=O)cc1 (centres undefined),-2,5105,-6,-1,0,/,/,/
CCOC(=O)N1CCN(S(=O)(=O)c2ccc(OC)c(Cl)c2)CC1,0,3138,5,0,1,/,/,/
Cc1ccc(C)c(-c2nnc(NC(=O)c3ccco3)o2)c1,/,5891,5,-16,-2,/,/,/
Cc1cc(C)n(CC(O)Cn2c(C)c(C)c3ccccc32)n1 (centres undefined),-4,4825,7,35*,4,0,-2,4
CCS(=O)(=O)Nc1cccc(-c2ccc3nnc(C)n3n2)c1,0,/,/,/,/,/,/,/
O=[N+]([O-])c1cccc(S(=O)(=O)N2CCCC2)c1,0,2590,-2,33,3,-2,-4,-4
SMILES,3CLpro inhibitor,Bead autofluor,Anthrax LF prot,BoNT F protease,BoNT-A LC inh2,BoNT-A LC CP1,BoNTF LC inh 1,LF protease CP1
O=C1CNCc2[nH]c3ccccc3c2N1c1ccccc1,3,9946,21,-8,33*,0,-10,-3
COCCNC(=O)Cn1nc(-c2ccc(C)cc2)c2ccccc2c1=O,-5,3625,0,5,-3,/,/,/
O=C(Nc1ccc(Nc2ccccc2)cc1)c1c(F)c(F)c(F)c(F)c1F,10,3173,40*,-12,-4,0,-7,1
COc1cccc(NC(=O)c2oc3ccccc3c2NC(=O)C(C)(C)C)c1,2,6579,-14,53*,44*,-1,-3,0
CCC(C)(C)n1nnnc1C(c1cc2cccc(C)c2[nH]c1=O)N1CCCC1 (centres undefined),2,23337*,3,4,?,0,0,-4
CCN(CC)C(=O)CSc1nc(Cc2ccccc2)nc2ccccc12,3,4268,40*,?,2,2,0,2
COc1cc(CCC(=O)O)on1,3,3555,4,62*,3,0,-4,-2
Cc1cccc(NC(=O)CCCn2cc([N+](=O)[O-])cn2)n1,7,4657,-2,0,-1,/,/,/
COc1ccc(C(=O)N/N=C(/C)c2ccc(N3CCCCC3)cc2)cc1,3,2846,-1,-5,0,/,/,/
O=S(=O)(c1cccc(-c2cn3ccccc3n2)c1)N1CCCCC1,2,5858,-4,-9,-1,/,/,/
O=C(O)c1nc(N2CCCCC2)ncc1Cl,4,2505,-3,-9,-1,/,/,/
Cc1cccc(C)c1NC(=O)C1CC(=O)N(C(C)C)C1 (centres undefined),0,3715,5,35*,3,-1,-2,-1
CC(C)Oc1cccc(-c2cc(C(=O)NN3CCOCC3)c3ccccc3n2)c1,2,5636,-4,8,0,/,/,/
O=[N+]([O-])c1ccc(C2=NN(c3ccccc3)C(c3ccco3)C2)cc1 (centres undefined),0,18109*,31*,?,59*,59*,/,17
CS(=O)(=O)N(CC(=O)NCCSC1CCCCC1)c1ccc2c(c1)OCO2,3,2114,1,3,0,/,/,/
Nc1c(C(=O)Nc2nc3ccccc3s2)sc2nc(-c3cccs3)ccc12,1,3925,28,30,50*,27,9,16
O=C(O)C1CC=CCC1C(=O)N1CCN(c2nc(-c3ccccc3)c3ccccc3n2)CC1 (centres undefined),2,2600,0,-10,4,/,/,/
Clc1ccc(Cc2ccc(SCc3ccccc3)nn2)c(Cl)c1,-5,?,22,43*,21,0,2,-1
COCCCNc1oc(-c2cccs2)nc1S(=O)(=O)c1ccc(C)cc1,1,4265,0,39*,2,-2,-4,0
